We go through 18 compounds from PubChem BioAssay.

A number with no mark means an inactive call. The source made the active and inactive calls.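 The calls were made as follows: active = normalized viability below 100% at a tested concentration; inactive = the rest.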

The nature of the first assay: drug combination growth inhibition, ovarian cancer – cell-based, oncology-focused library, rucaparib conditional, profiling panel (AID 1508598). Conditions: patient-derived ovarian cancer cells, CellTiter-Glo viability, 144 h; at 0.313 µM; OCI-C5x cells; without rucaparib; stronger effect = lower value. In general terms: ATP-based viability assays read luminescence as a measure of living cells.
For `N[C@@H]1CCCN(c2c(/C=C3\SC(=O)NC3=O)cccc2-c2ccccc2)C1`, the viability is 99.1% (active).
Same read-out and setting: next, `C[C@@H]1C[C@H]2[C@@H]3CCC4=CC(=O)C=C[C@]4(C)[C@]3(F)[C@H](O)C[C@]2(C)[C@]1(O)C(=O)CO`: 109%; `Cc1cc2c(C(=O)NC[C@H](C)c3ccccc3)c(O)c(O)cc2c(O)c1-c1c(C)cc2c(C(=O)NC[C@H](C)c3ccccc3)c(O)c(O)cc2c1O`: 106%.
Still for that read-out and setting: the result for `Nc1nc(F)nc2c1ncn2[C@H]1O[C@H](CO)[C@@H](O)[C@@H]1O` reads 112%; that for `COc1cccc2c1C(=O)c1c(O)c3c(c(O)c1C2=O)C[C@@](O)(C(=O)CO)C[C@H]3O[C@H]1C[C@H](N)[C@@H](O)[C@H](C)O1`, 43.3% (active); that for `C=C1/C(=C/C=C2\CCC[C@@]3(C)[C@H]2CC[C@H]3[C@H](C)/C=C/[C@@H](C)C(C)C)C[C@H](O)C[C@@H]1O`, 96.6% (active).
The same measure, in the same setting: next, `CO[C@H]1C[C@H]2CC[C@@H](C)[C@@](O)(O2)C(=O)C(=O)N2CCCC[C@H]2C(=O)O[C@H]([C@H](C)C[C@@H]2CC[C@H](OP(C)(C)=O)[C@H](OC)C2)CC(=O)[C@H](C)/C=C(\C)[C@@H](O)[C@@H](OC)C(=O)[C@H](C)C[C@H](C)/C=C/C=C/C=C/1C`: 95.8% (active); `C=CCNC1=C2C[C@@H](C)C[C@H](OC)[C@H](O)[C@@H](C)/C=C(\C)[C@H](OC(N)=O)[C@@H](OC)/C=C\C=C(\C)C(=O)NC(=CC1=O)C2=O`: 56.1% (active).
In the case of `CC[C@]1(O)C[C@@H]2CN(CCc3c([nH]c4ccccc34)[C@@](C(=O)OC)(c3cc4c(cc3OC)N(C=O)[C@@H]3C45CCN4CC=C[C@](CC)([C@H]45)[C@H](OC(C)=O)[C@]3(O)C(=O)OC)C2)C1` (stereo partly specified), the viability was 27.2% (active).
Same read-out and setting: next, `COc1cccc2c1C(=O)c1c(O)c3c(c(O)c1C2=O)C[C@@](O)(C(C)=O)C[C@H]3O[C@H]1C[C@H](N)[C@H](O)[C@H](C)O1`: 5.28% (active).
Still for that read-out and setting: the result for `CCOc1ccc(Cc2cc([C@@H]3O[C@H](CO)[C@@H](O)[C@H](O)[C@@H]3O)ccc2Cl)cc1` reads 118%; that for `CC(=O)[C@]1(O)Cc2c(O)c3c(c(O)c2[C@H](O[C@H]2C[C@H](N)[C@H](O)[C@H](C)O2)C1)C(=O)c1ccccc1C3=O`, 1.75% (active).
`CCC1=CC2CN(C1)Cc1c([nH]c3ccccc13)[C@@](C(=O)OC)(c1cc3c(cc1OC)N(C)[C@H]1[C@@](O)(C(=O)OC)[C@H](OC(C)=O)[C@]4(CC)C=CCN5CC[C@@]31[C@H]54)C2` (stereo partly specified): the viability is 23.8% (active).
On the same count and under the same terms, the result for `CC(=O)O[C@H]1C(=O)[C@@]2(C)C([C@H](OC(=O)c3ccccc3)[C@]3(O)C[C@H](OC(=O)[C@H](O)[C@@H](NC(=O)c4ccccc4)c4ccccc4)C(C)=C1C3(C)C)[C@]1(OC(C)=O)CO[C@@H]1C[C@H]2O` (stereo partly specified) reads 29.8% (active).
For `CO[C@H]1C[C@H]2CC[C@@H](C)[C@@](O)(O2)C(=O)C(=O)N2CCCC[C@H]2C(=O)O[C@H]([C@H](C)C[C@@H]2CC[C@H](OC(=O)C(C)(CO)CO)[C@H](OC)C2)CC(=O)[C@H](C)/C=C(\C)[C@@H](O)[C@@H](OC)C(=O)[C@H](C)C[C@H](C)/C=C/C=C/C=C/1C`, the viability was 87.6% (active).
Same read-out and setting: the result for `CO[C@H]1/C=C\C=C(\C)C(=O)NC2=CC(=O)C(NCCN(C)C)=C(C[C@@H](C)C[C@H](OC)[C@H](O)[C@@H](C)/C=C(\C)[C@@H]1OC(N)=O)C2=O` reads 10.1% (active).
As to `CC(C)(C(=O)NCC(F)(F)C(F)(F)F)C(=O)N[C@H]1C(=O)Nc2ccccc2-c2ccccc21`, the viability is 107%.
On to `CC1(C)O[C@@H]2C[C@H]3[C@@H]4CCC5=CC(=O)C=C[C@]5(C)[C@]4(F)[C@H](O)C[C@]3(C)[C@@]2(C(=O)CO)O1`, for which the viability was 114%.

The same assay, now with this note: patient-derived ovarian cancer cells, CellTiter-Glo viability, 144 h; at 0.313 µM; OCI-P5x cells; with rucaparib 20 µM; stronger effect = lower value; 100% = cells with rucaparib alone.
Consider `N[C@@H]1CCCN(c2c(/C=C3\SC(=O)NC3=O)cccc2-c2ccccc2)C1`, for which the viability was 91.3% (active).
The same measure, in the same setting: next, `C[C@@H]1C[C@H]2[C@@H]3CCC4=CC(=O)C=C[C@]4(C)[C@]3(F)[C@H](O)C[C@]2(C)[C@]1(O)C(=O)CO`: 104%; `Cc1cc2c(C(=O)NC[C@H](C)c3ccccc3)c(O)c(O)cc2c(O)c1-c1c(C)cc2c(C(=O)NC[C@H](C)c3ccccc3)c(O)c(O)cc2c1O`: 96.3% (active).
Same read-out and setting: next, `Nc1nc(F)nc2c1ncn2[C@H]1O[C@H](CO)[C@@H](O)[C@@H]1O`: 99% (active); `COc1cccc2c1C(=O)c1c(O)c3c(c(O)c1C2=O)C[C@@](O)(C(=O)CO)C[C@H]3O[C@H]1C[C@H](N)[C@@H](O)[C@H](C)O1`: 45.3% (active).
Regarding `C=C1/C(=C/C=C2\CCC[C@@]3(C)[C@H]2CC[C@H]3[C@H](C)/C=C/[C@@H](C)C(C)C)C[C@H](O)C[C@@H]1O`, the viability is 107%.
On the same count and under the same terms, next, `CO[C@H]1C[C@H]2CC[C@@H](C)[C@@](O)(O2)C(=O)C(=O)N2CCCC[C@H]2C(=O)O[C@H]([C@H](C)C[C@@H]2CC[C@H](OP(C)(C)=O)[C@H](OC)C2)CC(=O)[C@H](C)/C=C(\C)[C@@H](O)[C@@H](OC)C(=O)[C@H](C)C[C@H](C)/C=C/C=C/C=C/1C`: 75.8% (active).
For `C=CCNC1=C2C[C@@H](C)C[C@H](OC)[C@H](O)[C@@H](C)/C=C(\C)[C@H](OC(N)=O)[C@@H](OC)/C=C\C=C(\C)C(=O)NC(=CC1=O)C2=O`, the viability is 12.5% (active).
As for `CC[C@]1(O)C[C@@H]2CN(CCc3c([nH]c4ccccc34)[C@@](C(=O)OC)(c3cc4c(cc3OC)N(C=O)[C@@H]3C45CCN4CC=C[C@](CC)([C@H]45)[C@H](OC(C)=O)[C@]3(O)C(=O)OC)C2)C1` (stereo partly specified), the viability is 56.1% (active).
Consider `COc1cccc2c1C(=O)c1c(O)c3c(c(O)c1C2=O)C[C@@](O)(C(C)=O)C[C@H]3O[C@H]1C[C@H](N)[C@H](O)[C@H](C)O1`, for which the viability is 25.9% (active).
The same measure, in the same setting: next, `CCOc1ccc(Cc2cc([C@@H]3O[C@H](CO)[C@@H](O)[C@H](O)[C@@H]3O)ccc2Cl)cc1`: 105%.
Same read-out and setting: the result for `CC(=O)[C@]1(O)Cc2c(O)c3c(c(O)c2[C@H](O[C@H]2C[C@H](N)[C@H](O)[C@H](C)O2)C1)C(=O)c1ccccc1C3=O` reads 19% (active).
On the same count and under the same terms, the result for `CCC1=CC2CN(C1)Cc1c([nH]c3ccccc13)[C@@](C(=O)OC)(c1cc3c(cc1OC)N(C)[C@H]1[C@@](O)(C(=O)OC)[C@H](OC(C)=O)[C@]4(CC)C=CCN5CC[C@@]31[C@H]54)C2` (stereo partly specified) reads 46.6% (active); that for `CC(=O)O[C@H]1C(=O)[C@@]2(C)C([C@H](OC(=O)c3ccccc3)[C@]3(O)C[C@H](OC(=O)[C@H](O)[C@@H](NC(=O)c4ccccc4)c4ccccc4)C(C)=C1C3(C)C)[C@]1(OC(C)=O)CO[C@@H]1C[C@H]2O` (stereo partly specified), 57.9% (active); that for `CO[C@H]1C[C@H]2CC[C@@H](C)[C@@](O)(O2)C(=O)C(=O)N2CCCC[C@H]2C(=O)O[C@H]([C@H](C)C[C@@H]2CC[C@H](OC(=O)C(C)(CO)CO)[C@H](OC)C2)CC(=O)[C@H](C)/C=C(\C)[C@@H](O)[C@@H](OC)C(=O)[C@H](C)C[C@H](C)/C=C/C=C/C=C/1C`, 71.6% (active).
As for `CO[C@H]1/C=C\C=C(\C)C(=O)NC2=CC(=O)C(NCCN(C)C)=C(C[C@@H](C)C[C@H](OC)[C@H](O)[C@@H](C)/C=C(\C)[C@@H]1OC(N)=O)C2=O`, the viability is 7.13% (active).
Same read-out and setting: the result for `CC(C)(C(=O)NCC(F)(F)C(F)(F)F)C(=O)N[C@H]1C(=O)Nc2ccccc2-c2ccccc21` reads 85.7% (active); that for `CC1(C)O[C@@H]2C[C@H]3[C@@H]4CCC5=CC(=O)C=C[C@]5(C)[C@]4(F)[C@H](O)C[C@]3(C)[C@@]2(C(=O)CO)O1`, 90.6% (active).

One may read the viability as a read-out of living cells in per cent, often relative to untreated cells.
